In PubChem BioAssay AID1159580 (chemical genetic matrix, 2015):
“And” between values parts separate entries of the source, which are not always exact repeats. Identical values can stand only once. About 2,000 (36%) of roughly 5,500 compounds were called active. Inconclusive results (about 18%) are left out. Cut-off read from the data, not from the text of the source: active = normalized growth mostly below about 0.91 (no sharp cut-off); inconclusive = no clear call, values can overlap the other calls; inactive = mostly above about 0.92. Some of the results follow.

Experiment: chemical genetic growth profiling, strain panel (AID 1159580);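 note: tested at 20 µM; growth read once vehicle control cultures reached saturation at 30 °C; 1 = growth at the plate median or of vehicle wells; lower values mean less growth of the strain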
Conditions: growth OD

Measured: normalized growth

O=c1[nH]oc2c1CCNC2
inactive: S. cerevisiae deletion strains, locus YKL009W, strain mrt4, active compounds read low 0.992 | S. cerevisiae deletion strains, locus YKL068W, active compounds read low 0.982 | S. cerevisiae deletion strains, locus YKL085W, strain MDH1 (second series), active compounds read low 1.03 | S. cerevisiae deletion strains, locus YKL085W, strain MDH1, active compounds read low 1.03 | S. cerevisiae deletion strains, locus YKL160W, strain elf1, active compounds read low 0.99 | S. cerevisiae deletion strains, locus YKL190W, strain CNB1, active compounds read low 1.01 | S. cerevisiae deletion strains, locus YKR001C, strain vps1, active compounds read low 0.977 | S. cerevisiae deletion strains, locus YKR026C, strain gcn3, active compounds read low 1 | S. cerevisiae deletion strains, locus YKR091W, strain srl3, active compounds read low 1 | S. cerevisiae deletion strains, locus YLL001W, strain dnm1, active compounds read low 0.973 | S. cerevisiae deletion strains, locus YLL026W, active compounds read low 0.989 | S. cerevisiae deletion strains, locus YLL041C, strain sdh2, active compounds read low 1.01 | S. cerevisiae deletion strains, locus YLR027C, strain aat2, active compounds read low 0.99 | S. cerevisiae deletion strains, locus YLR039C, strain RIC1, active compounds read low 1.01 | S. cerevisiae deletion strains, locus YLR058C, strain SHM2, active compounds read low 0.999 | S. cerevisiae deletion strains, locus YLR102C, strain apc9, active compounds read low 0.982 | S. cerevisiae deletion strains, locus YLR113W, strain HOG1, active compounds read low 0.974 | S. cerevisiae deletion strains, locus YLR221C, strain rsa3, active compounds read low 0.999 | S. cerevisiae deletion strains, locus YLR258W, strain gsy2, active compounds read low 1 | S. cerevisiae deletion strains, locus YLR262C, strain YPT6 (second series), active compounds read low 1 | S. cerevisiae deletion strains, locus YLR262C, strain YPT6, active compounds read low 0.993 | S. cerevisiae deletion strains, locus YLR268W, strain sec22, active compounds read low 1.01 | S. cerevisiae deletion strains, locus YLR320W, strain mms22, active compounds read low 1.01 | S. cerevisiae deletion strains, locus YLR330W, strain CHS5, active compounds read low 0.986 | S. cerevisiae deletion strains, locus YLR342W, strain FKS1 (second series), active compounds read low 0.989 | S. cerevisiae deletion strains, locus YLR342W, strain FKS1, active compounds read low 0.975 | S. cerevisiae deletion strains, locus YLR357W, strain rsc2, active compounds read low 0.957 | S. cerevisiae deletion strains, locus YLR370C, strain arc18, active compounds read low 1 | S. cerevisiae deletion strains, locus YLR371W, strain rom2, active compounds read low 0.975 | S. cerevisiae deletion strains, locus YLR384C, strain iki3, active compounds read low 0.999 | S. cerevisiae deletion strains, locus YLR418C, strain cdc73, active compounds read low 1.05 | S. cerevisiae deletion strains, locus YML016C, strain PPZ1, active compounds read low 1.01 | S. cerevisiae deletion strains, locus YML032C, strain rad52, active compounds read low 0.954 | S. cerevisiae deletion strains, locus YML120C, strain ndi1, active compounds read low 0.993 | S. cerevisiae deletion strains, locus YML124C, strain tub3, active compounds read low 0.987 | S. cerevisiae deletion strains, locus YMR058W, strain fet3, active compounds read low 1.01 | S. cerevisiae deletion strains, locus YMR078C, strain ctf18, active compounds read low 0.97 | S. cerevisiae deletion strains, locus YMR125W, strain sto1, active compounds read low 0.989 | S. cerevisiae deletion strains, locus YMR129W, active compounds read low 0.996 | S. cerevisiae deletion strains, locus YMR205C, strain PFK2, active compounds read low 0.992 | S. cerevisiae deletion strains, locus YMR223W, strain ubp8, active compounds read low 0.967 | S. cerevisiae deletion strains, locus YMR231W, strain pep5, active compounds read low 0.995 | S. cerevisiae deletion strains, locus YMR263W, strain SAP30, active compounds read low 1.02 | S. cerevisiae deletion strains, locus YMR307W, strain GAS1, active compounds read low 1.06 and 0.998 | S. cerevisiae deletion strains, locus YNL067W, strain RPL9B, active compounds read low 1.03 | S. cerevisiae deletion strains, locus YNL071W, strain lat1, active compounds read low 1.01 | S. cerevisiae deletion strains, locus YNL128W, strain TEP1, active compounds read low 1.03 | S. cerevisiae deletion strains, locus YNL153C, strain GIM3, active compounds read low 1.03 | S. cerevisiae deletion strains, locus YNL175C, strain NOP13, active compounds read low 1.02 | S. cerevisiae deletion strains, locus YNL183C, strain NPR1, active compounds read low 0.924 | S. cerevisiae deletion strains, locus YNL197C, strain WHI3, active compounds read low 1.05 | S. cerevisiae deletion strains, locus YNL209W, strain ssb2, active compounds read low 0.999 | S. cerevisiae deletion strains, locus YNL224C, strain SQS1, active compounds read low 1.02 | S. cerevisiae deletion strains, locus YNL233W, strain BNI4, active compounds read low 1.04 | S. cerevisiae deletion strains, locus YNL248C, strain rpa49, active compounds read low 1.01 | S. cerevisiae deletion strains, locus YNL250W, strain rad50, active compounds read low 0.966 | S. cerevisiae deletion strains, locus YNL271C, strain bni1, active compounds read low 0.989 | S. cerevisiae deletion strains, locus YNL298W, strain CLA4, active compounds read low 0.962 | S. cerevisiae deletion strains, locus YNL307C, strain MCK1, active compounds read low 0.988 | S. cerevisiae deletion strains, locus YNL322C, strain KRE1 (second series), active compounds read low 0.995 | S. cerevisiae deletion strains, locus YNL322C, strain KRE1, active compounds read low 0.999 | S. cerevisiae deletion strains, locus YNR049C, strain mso1, active compounds read low 1 | S. cerevisiae deletion strains, locus YNR052C, strain pop2, active compounds read low 0.955 | S. cerevisiae deletion strains, locus YOL006C, strain TOP1, active compounds read low 1.09 | S. cerevisiae deletion strains, locus YOL012C, strain htz1 1.13 | S. cerevisiae deletion strains, locus YOL147C, strain pex11, active compounds read low 0.979 | S. cerevisiae deletion strains, locus YOR001W, strain rrp6, active compounds read low 0.991 | S. cerevisiae deletion strains, locus YOR061W, strain CKA2, active compounds read low 1 | S. cerevisiae deletion strains, locus YOR069W, strain VPS5, active compounds read low 0.993 | S. cerevisiae deletion strains, locus YOR070C, strain gyp1, active compounds read low 0.999 | S. cerevisiae deletion strains, locus YOR080W, strain dia2, active compounds read low 0.998 | S. cerevisiae deletion strains, locus YOR083W, strain WHI5 (second series), active compounds read low 1 | S. cerevisiae deletion strains, locus YOR083W, strain WHI5, active compounds read low 0.976 | S. cerevisiae deletion strains, locus YOR106W, strain vam3, active compounds read low 1 | S. cerevisiae deletion strains, locus YOR136W, strain idh2, active compounds read low 0.975 | S. cerevisiae deletion strains, locus YOR144C, strain elg1, active compounds read low 0.989 | S. cerevisiae deletion strains, locus YOR184W, strain ser1, active compounds read low 0.955 | S. cerevisiae deletion strains, locus YOR231W, strain MKK1, active compounds read low 1.01 | S. cerevisiae deletion strains, locus YOR265W, strain rbl2, active compounds read low 0.994 | S. cerevisiae deletion strains, locus YOR270C, strain vph1, active compounds read low 1.04 | S. cerevisiae deletion strains, locus YOR290C, strain snf2, active compounds read low 0.995 | S. cerevisiae deletion strains, locus YOR316C, strain cot1, active compounds read low 0.995 | S. cerevisiae deletion strains, locus YPL051W, strain arl3, active compounds read low 0.996 | S. cerevisiae deletion strains, locus YPL055C, strain LGE1, active compounds read low 1.07 and 1.01 | S. cerevisiae deletion strains, locus YPL078C, strain atp4, active compounds read low 0.992 | S. cerevisiae deletion strains, locus YPL106C, strain sse1, active compounds read low 0.985 | S. cerevisiae deletion strains, locus YPL240C, strain hsp82, active compounds read low 1.01 | S. cerevisiae deletion strains, locus YPL241C, strain CIN2, active compounds read low 0.996 | S. cerevisiae deletion strains, locus YPL256C, strain CLN2, active compounds read low 1.01 | S. cerevisiae deletion strains, locus YPR119W, strain clb2, active compounds read low 0.985 | S. cerevisiae deletion strains, locus YPR141C, strain kar3, active compounds read low 0.972 | S. cerevisiae deletion strains, locus YPR163C, strain tif3, active compounds read low 0.968 | S. cerevisiae deletion strains, locus YPR167C, strain met16, active compounds read low 0.993 | S. cerevisiae deletion strains, strain wtn01, active compounds read low 1.01 | S. cerevisiae strains, strain wild type, active compounds read low 0.998
